Assay outcomes (PubChem BioAssay)
PI5P4K alpha inh: PI5P4K alpha (human) kinase inhibition; AID 652105; max response, %; PI5P4Kalpha enzyme, ADP-Glo luminescence, 60 min; stronger effect = lower value; 330,000 compounds, 1.2% hits; active = max response of -50% or lower; inconclusive = between -30% and -50%; inactive = -30% or higher; also: value at the top dose of about 77 µM; % is scaled to controls: 0 for no effect and ±100 for the full control effect
Target sequence (P48426 whole entry, looked up): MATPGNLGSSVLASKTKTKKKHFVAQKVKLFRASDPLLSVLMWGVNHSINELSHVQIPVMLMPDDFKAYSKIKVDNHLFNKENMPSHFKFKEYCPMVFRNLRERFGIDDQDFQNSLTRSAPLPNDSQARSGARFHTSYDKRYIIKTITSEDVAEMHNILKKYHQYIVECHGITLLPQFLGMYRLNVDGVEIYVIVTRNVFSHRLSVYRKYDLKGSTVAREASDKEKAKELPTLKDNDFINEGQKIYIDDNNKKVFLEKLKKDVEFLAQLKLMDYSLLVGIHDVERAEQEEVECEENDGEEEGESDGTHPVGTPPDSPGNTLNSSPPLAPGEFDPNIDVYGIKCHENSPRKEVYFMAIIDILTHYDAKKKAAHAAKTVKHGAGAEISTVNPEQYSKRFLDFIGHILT
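Luminescence from ADP-Glo served as readout of PI5P4Kalpha activity in a qHTS format. Reaction: enzyme, substrate, compound, ATP at 5 microM final, 60 min at RT.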
PLK1 PBD block: PLK1 (human) polo-box domain binding inhibition; 360,000 compounds, 2.8% hits; AID 720504; Potency, µM, inactives show max response, negative = inhibition, hits mostly inhibitors; Plk1 PBD binding of FITC phosphopeptide, fluorescence polarization; P53350; also: potency is read from the fitted curve at half-maximal effect; series mostly up to about 57 µM; % is scaled to controls: 0 for no effect and ±100 for the full control effect; nearly all actives have a fitted effect of over 65% in size
BAZ2B block: inhibitors of human BAZ2B bromodomain | Q9UIF8 | AlphaScreen BAZ2B-H3K14Ac peptide displacement | Potency, µM (highest dose often 114 µM), without a hit: at the highest dose activity change, negative = inhibition, most hits filed as inhibitors | 360,000 compounds, 4.4% hits | AID 504333; also: potency is read from the fitted curve at half-maximal effect; % is scaled to controls: 0 for no effect and ±100 for the full control effect; nearly all actives have a fitted effect of over 60% in size
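AlphaScreen luminescence quantifies BAZ2B engagement of H3K14Ac peptide; the protein and biotinylated peptide are both at 50 nM final, buffer PBS pH 7.4 with 0.01% Tween-20, all steps at room temperature.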
JMJD2A Tudor inh: JMJD2A Tudor domain (human) inhibition; O75164; AlphaScreen JMJD2A-Tudor / H3K4me3 peptide binding; 390,000 compounds, 4.4% hits; Potency, µM (doses to about 114 µM), inactives show top-dose activity change, negative = inhibition, hits mostly inhibitors; also: potency is read from the fitted curve at half-maximal effect; % is scaled to controls: 0 for no effect and ±100 for the full control effect; nearly all actives have a fitted effect of over 50% in size
HP1b chromo inh: blocks HP1-beta chromodomain binding to methylated histone tails. AlphaScreen HP1-beta / biotin-H3K9me3 peptide binding. Potency, µM (titrated, usually from 114 µM), inactives show at the highest dose activity change, negative = inhibition, actives largely listed as inhibitors. 390,000 compounds, 0.56% hits; also: potency is read from the fitted curve at half-maximal effect; nearly all actives have a fitted effect of over 70% in size
Target sequence (P83916 whole entry, looked up): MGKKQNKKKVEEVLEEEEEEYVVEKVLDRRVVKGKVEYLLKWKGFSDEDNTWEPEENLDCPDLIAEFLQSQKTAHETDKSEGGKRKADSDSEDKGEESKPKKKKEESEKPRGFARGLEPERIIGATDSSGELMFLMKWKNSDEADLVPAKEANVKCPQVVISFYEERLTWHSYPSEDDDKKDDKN
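HP1-beta protein (50 nM final) preincubated 30 min at room temperature with biotinylated H3(1-18)K9me3 peptide (50 nM) in PBS pH 7.4, 0.01% Tween-20, then compound added for 30 min. AlphaScreen streptavidin donor/nickel chelate acceptor beads (10 ug/mL final), 30 min dark, luminescence read.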
G9a block: inhibitors of human histone lysine methyltransferase G9a; Q96KQ7; G9a H3K9 monomethylation, AlphaScreen, 2 h; Potency, µM (top dose mostly 102 µM), for inactives: top-dose activity, negative = inhibition, usual class: inhibitors; 350,000 compounds, 8.8% hits; AID 504332; also: potency is read from the fitted curve at half-maximal effect; % is scaled to controls: 0 for no effect and ±100 for the full control effect; nearly all actives have a fitted effect of over 75% in size
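Using a bead-based AlphaScreen, monomethylated H3K9 product from 2 h room-temperature reactions (G9a 20 nM, peptide 500 nM, SAM 20 uM) was detected with 0.5 ug/mL rabbit anti-H3K9me1 antibody.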
The depositor's hits bear a star; ? = inconclusive; . = no result given; [ ] = dose if it differs, or a comment. Only some compounds are listed: those with a hit (about 12% of all), similar ones and a draw of the others. Unless noted, calls follow the shape of the dose curve; as a rule, active = well fitted curve in the direction sought with a large enough effect; inconclusive = small, poorly fitted or top-dose-only effect, or another doubt; inactive = no such curve, though single readings can be large; an effect the other way counts as inactive or inconclusive.

SMILES	PI5P4K alpha inh	PLK1 PBD block	BAZ2B block	JMJD2A Tudor inh	HP1b chromo inh	G9a block
CCCCC(c1nnnn1C(C)C)N1CCN(C(=O)c2ccco2)CC1 (stereo not drawn)	4	-24%	-9%	?	26%	50µM*
COc1ccc(CNc2ncc(-c3ccccc3)n2C)c(OC)c1OC	2	5%	50µM*	20µM*	?	7.1µM*
Fc1ccc2cc(-c3ccsc3)ncc2c1	-1	-18%	.	-4%	46%	.
Cc1ccc(NC2Nc3cc(C)nn3S2)c(C)c1 (stereo not drawn)	-1	?	-25%	?	12%	1.1µM*
COc1ccc(/C=C/C(=O)c2cc(Cl)cc(Cl)c2O)c(OC)c1	4	2%	-36%	-6%	28%	-3%
N#C/C(=C/C1=C(N2CCOCC2)C(=C/c2ccccc2)/CC1)C(=O)Nc1ccccc1F	1	0%	.	10µM*	5µM*	.
Cn1c(SCC(=O)c2ccc3c(c2)Cc2ccccc2-3)nnc1-c1ccccc1	-17	-30%	?	-12%[11.4 µM]	28%	35µM*
CCCCCCCN1N=C(C)C(C(=O)c2ccccc2)C1=O (stereo not drawn)	2	-6%	?	50µM*	5%	?
COCCn1c(C)cc(C2=NNC(=NC3CC3)SC2)c1C	-27	-7%	?	-26%	7%	40µM*
COc1ccccc1NS(=O)(=O)c1cccc(C(=O)N/N=C/c2ccccc2OCC(=O)O)c1	7	2%	-33%	-13%	13%	?
O=C(O)Cn1nnnc1-c1ccc(F)cc1	.	-22%	6%	-12%	18%	?
CS(=O)(=O)NN1C(=O)c2ccccc2NC1c1cccs1 (stereo not drawn)	8	?	12%	3.5µM*	8%	-34%
COc1ccc(N=C2S/C(=C\c3cc(C)n(C)c3C)C(=O)N2CC(C)C)cc1	-5	-14%	?	40µM*	?	-12%[12.7 µM]
COc1ccccc1NC(=O)N1CCOc2ccccc21	.	.	-16%	-27%	12%	-32%[59 µM]
COc1ccc(Cl)cc1C(=O)NC1CC(C)(C)NC(C)(C)C1	17	-1%	.	.	.	.
CCCCNC(=O)c1ccc2nc(-c3cccs3)c(-c3cccs3)nc2c1	.	.	.	-1%[57.1 µM]	14%[57 µM]	.
CC(C)OC(=O)c1c2c(n3ccccc13)C(=O)c1ccccc1C2=O	0	-15%	32µM*	?	?	?
CC1CCCCN1C(=O)COC(=O)C1CCN(S(=O)(=O)c2c(Cl)cccc2Cl)CC1 (stereo not drawn)	-6	4%	-7%	-14%	15%	.
COc1ccc(C(C[N+](=O)[O-])c2c(-c3ccccc3)cc3ccccn23)cc1OC (stereo not drawn)	-2	-28%	?	-21%[57.1 µM]	-5%	10µM*
NCCCCCc1nnc(SCC(=O)c2ccc(Cl)cc2)o1	3	-5%	0%	-16%	26%	50µM*
COc1cc(/C=C/C(=O)OCC(=O)NCc2ccco2)ccc1OC(F)F	4	-5%	-27%	-17%	3%	40µM*
COc1ccccc1CN1CC(C(=O)NCc2cc(C(C)C)no2)CCC1=O (stereo not drawn)	0	-4%	-7%	-4%	31%	.
C=CCNC(=S)NNC(=O)c1ccco1	1	-3%	-35%	-5%	43%	-23%
COc1ccccc1NC(=O)CCC(=O)Nc1ccccc1OC	.	-4%	8%	-3%	15%	6%[59 µM]
N#C/C(=C/c1ccc(N2CCCCCC2)o1)c1ccc(F)cc1	?	?	.	-34%[57.1 µM]	-29%	.
SMILES	PI5P4K alpha inh	PLK1 PBD block	BAZ2B block	JMJD2A Tudor inh	HP1b chromo inh	G9a block
COc1ccccc1NC(=O)Cc1c(C(=O)O)[nH]c2ccc(Cl)cc12	.	.	-9%	-30%	7%	-35%[59 µM]
CC(C)(C)NC(=O)c1ccc2nc(CCc3ccccc3)oc2c1	.	.	1%	-14%	7%[57 µM]	2%[59 µM]
CN(C)c1ccc(C(CNC(=O)c2ccccc2)N2CCc3ccccc32)cc1 (stereo not drawn)	.	.	11µM*	13µM*	?	13µM*
COc1ccc(C(CC(=O)Nc2ccc(C(C)=O)cc2)N2Cc3ccccc3C2=O)cc1 (stereo not drawn)	.	.	-17%	-10%	18%	-27%[59 µM]
CCCN(C(=O)COC(=O)c1nc2nccc(C)n2n1)C1CCS(=O)(=O)C1 (stereo not drawn)	0	24µM*	.	-10%	-7%[57 µM]	.
CCOc1ccccc1C(=O)NCC(=O)N(C)Cc1cccnc1	1	-21%	-5%	-5%	14%	40µM*
S=C(NCCc1c[nH]c2ccccc12)NC1CCCCC1	-19	?	?	35µM*	?	22%[59 µM]
CN1CCN(C(=S)Nc2cc([N+](=O)[O-])ccc2Cl)CC1	2	?	-28%	?	-4%	3.2µM*
Cc1cc(C)cc(NC(=O)C(=O)NCC(c2ccc3c(c2)OCO3)N2CCOCC2)c1 (stereo not drawn)	.	.	0%	-7%	17%[57 µM]	-21%[59 µM]
COc1ccc(/C=N/c2c(-c3ccco3)nc3ccccn23)cc1OC	.	-4%	?	-34%	-6%	71µM*
O=C(C1CCCN(Cc2ccc([N+](=O)[O-])cc2)C1)N1CCCCC1 (stereo not drawn)	0	0%	56µM*	25µM*	?	28µM*
O=C(Nc1ccc(Br)cc1F)c1cc(S(=O)(=O)NC2CCCC2)ccc1F	.	.	-1%	-11%	37%	14%[59 µM]
COc1cccc(C(=O)NC2CCN(CC(=O)Nc3nccs3)CC2)c1	-4	24µM*	-7%	?	0%	7%[12.7 µM]
CCOC(=O)c1c(C)[nH]c(C(=O)OCC(=O)N(C)CC(=O)Nc2ccccc2Cl)c1C	1	-2%	-29%	-17%	7%	-2%[0.501 µM]
COCCCN1CN(S(=O)(=O)c2cccs2)c2nc3ccccc3nc21	3	-8%	-6%	-14%	24%	13µM*
Cc1cc(OCCN2CCCCC2)nc2ccccc12	5	-11%	-23%	?	5%	-6%[12.7 µM]
COc1cccc(-n2c(-c3ccc(C)cc3)cc3c2CC(C)(C)CC3=O)c1	.	.	11µM*	?	10%	?
CC(=O)c1ccc(-c2cnc3c(NC=O)cc(-c4cnn(C)c4)cn23)cc1	-57*	-21%	.	.	.	.
Fc1ccccc1-n1cc(-c2ccccc2)[nH]c1=S	1	-11%	?	?	1%	3.5µM*
CCCN1C(=O)C2(c3ccccc31)c1c(oc3cc(C)c(C)cc3c1=O)C(=O)N2CCCOC (stereo not drawn)	.	.	-1%	-23%	3%	-1%[59 µM]
Cc1cccnc1NC(=O)c1cccc(S(=O)(=O)N2CCCc3ccccc32)c1	3	-7%	-27%	-18%	22%	.
COc1ccc(C)cc1-n1nnc(S(=O)(=O)c2ccc(C)cc2)c1C	.	.	0%	-14%	21%	-2%[59 µM]
